Test results reported in PubChem BioAssay AID485270 (The Scripps Research Institute Molecular Screening Center, 2010).
The campaign covered roughly 330,000 compounds. About 5,800 (1.8%) were called active. Cut-off read from the data, not from the text of the source: active = inhibition mostly above about 38% (no sharp cut-off); inactive = mostly below about 40%. Only a selection was taken, and actives are over-represented in it overall.

The molecules below were run against Orexin/Hypocretin receptor type 1 (Homo sapiens) (UniProt O43613) (assay: blocks the human orexin 1 receptor (AID 485270;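 note: 0% = agonist challenge alone and 100% = reference antagonist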)). Details: OX1R-expressing cells, FRET antagonist read-out; at 6.6 µM; stronger effect = higher value.
Orexin/Hypocretin receptor type 1 (Homo sapiens), sequence (O43613 whole entry, looked up): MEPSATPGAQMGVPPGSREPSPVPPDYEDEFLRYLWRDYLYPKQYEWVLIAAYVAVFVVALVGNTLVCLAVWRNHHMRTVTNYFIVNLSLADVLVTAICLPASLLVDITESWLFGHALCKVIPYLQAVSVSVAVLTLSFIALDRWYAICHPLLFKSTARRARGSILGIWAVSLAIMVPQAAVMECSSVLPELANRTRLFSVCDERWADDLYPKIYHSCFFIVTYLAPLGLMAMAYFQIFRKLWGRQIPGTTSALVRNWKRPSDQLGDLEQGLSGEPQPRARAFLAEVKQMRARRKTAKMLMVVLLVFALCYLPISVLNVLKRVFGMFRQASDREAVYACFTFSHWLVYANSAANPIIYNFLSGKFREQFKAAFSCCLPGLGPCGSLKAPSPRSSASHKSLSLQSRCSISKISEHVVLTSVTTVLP
With `CC(=O)c1c(C)[nH]c(C(=O)COC(=O)CCOc2ccc(C)cc2)c1C` the inhibition was 11.2% (inactive).
In the case of `CCOc1ccc(N2CC(C(=O)NCc3ccccn3)CC2=O)cc1` (stereo not drawn), the inhibition is reported as 13.1% (inactive).
For `O=C(CCN1CCCCC1)N=Nc1c(O)[nH]c2ccccc12`, the inhibition was 22.5% (inactive).
With `O=C(Nc1ccccn1)C1CCN(S(=O)(=O)c2ccc3c(c2)OCCO3)CC1` the inhibition was -0.64% (inactive).
For `Cn1c(-c2ccco2)nc2cc3ccccc3cc21`, the inhibition was 68.2% (active).
With `NS(=O)(=O)c1cccc(NC(=O)COC(=O)c2cc([N+](=O)[O-])ccc2N2CCCC2)c1` the inhibition was 14.8% (inactive).
With `COc1ccc(NC(=O)N(C)C[C@H]2Oc3ccc(NC(=O)C4CC4)cc3C(=O)N([C@H](C)CO)C[C@@H]2C)cc1` the inhibition was 9.29% (inactive).
In the case of `Cc1ccc2c(c1)c1ncnc(N3CCc4ccccc4C3)c1n2C`, the inhibition is reported as 74.4% (active).
With `CC[C@]12c3[nH]c4ccc(OC)cc4c3CCN1C(=O)C(CC(=O)NCCN1CCOCC1)C[C@@H]2C(=O)N1CCN(C(=O)C2CC2)CC1` (stereo partly drawn) the inhibition was 17.4% (inactive).
In the case of `C=C(C)C(=O)Nc1cccc(C(C)=O)c1`, the inhibition is reported as 8.59% (inactive).
In the case of `COCCNc1nc(-c2ccccc2)nc2c1oc1ccccc12`, the inhibition is reported as 19.4% (inactive).
With `O=C(Nc1cccc(S(=O)(=O)NC2=NCCC2)c1)c1ccc(F)cc1F` the inhibition was 3.06% (inactive).
For `O=C(CC(n1cncn1)C(Cl)(Cl)Cl)c1ccc([N+](=O)[O-])cc1` (stereo not drawn), the inhibition was 24.6% (inactive).
With `CC[C@]1(C(=O)OC)[C@H]2C(=O)N(Cc3ccccc3)C(=O)[C@H]2[C@H]2CN=C(SCc3ccc(Cl)cc3)N21` the inhibition was 4.24% (inactive).
With `CCc1ccc(C2C(C#N)=C(N)Oc3n[nH]c(CC(=O)OC)c32)cc1` (stereo not drawn) the inhibition was 1.71% (inactive).
`NC[C@H](Cc1ccccc1)NCCc1cc(C(F)(F)F)cc(C(F)(F)F)c1` was tested, and the inhibition was 4.07% (inactive).
`O=C(CCCNS(=O)(=O)c1cccc2nsnc12)NCCN1CCN(c2ccccc2F)CC1` was tested, and the inhibition was 26.2% (inactive).
With `O=C1N[C@@H](c2ccccc2)COC(=O)[C@H](Cc2ccc(F)cc2)C/C=C\C[C@@H]1CC(=O)N(CCO)Cc1ccccc1` the inhibition was 13.5% (inactive).
`COc1ccc(S(=O)(=O)NC(C)c2ccccc2)cc1C(=O)N1CCCCC1` (stereo not drawn) was tested, and the inhibition was 78.9% (active).
For `CC1Cc2ccccc2N1S(=O)(=O)c1cccc(C(=O)OCC(=O)N2CCOCC2)c1` (stereo not drawn), the inhibition was 7.49% (inactive).
For `Cc1cccc(N=Nc2c(C)[nH]n(-c3ccccc3)c2=O)c1`, the inhibition was 6.48% (inactive).
With `Cc1cccc(NC(=O)c2sc3nc(N4CCOCC4)c4c(c3c2N)CCCC4)c1` the inhibition was 4.35% (inactive).
For `COC(=O)CSc1snnc1-c1ccc(Cl)c(Cl)c1`, the inhibition was 33.7% (inactive).
For `C[C@@H]1CN([C@@H](C)CO)C(=O)c2cccc(NS(=O)(=O)c3ccc(F)cc3)c2O[C@H]1CN(C)C(=O)NC1CCCCC1`, the inhibition was 11.9% (inactive).
In the case of `O=C(N/N=C/c1cc(Br)c(O)c([N+](=O)[O-])c1)C(O)(c1ccccc1)c1ccccc1`, the inhibition is reported as 28.3% (inactive).
With `COc1cc(-c2nnc(NC(=O)C3=COCCO3)o2)cc(OC)c1OC` the inhibition was 4.19% (inactive).
For `CCOC(=O)C1CCN(CC(=O)Nc2ccc(OC)c(S(=O)(=O)N3CCCCC3)c2)CC1`, the inhibition was 7.12% (inactive).
`O=C(N/N=C/c1ccc([N+](=O)[O-])o1)c1cccc(S(=O)(=O)N2CCOCC2)c1` was tested, and the inhibition was 44.6% (active).
`COc1cc(NC(=O)c2ccccc2NS(=O)(=O)c2ccc(Cl)s2)cc(OC)c1` was tested, and the inhibition was 72.7% (active).
In the case of `Cc1ccc(-c2noc(CSc3nnnn3-c3ccccc3)n2)cc1`, the inhibition is reported as 5.93% (inactive).
`Cc1noc(C)c1NC(=O)Nc1cccc2c1O[C@H](CN(C)C(=O)Nc1ccccc1)[C@@H](C)CN([C@H](C)CO)C2=O` was tested, and the inhibition was 6.95% (inactive).
For `COC(=O)[C@]1(Cc2ccccc2)N[C@H](CN(C)S(=O)(=O)c2ccc(F)cc2)[C@@H]2C(=O)N(Cc3ccccc3)C(=O)[C@@H]21`, the inhibition was 15.4% (inactive).
With `COCCNC(=O)Nc1ccc2nc(-c3ccco3)c(-c3ccco3)nc2c1` the inhibition was 113% (active).
`CC1CCCCC1NC(=O)CCS(=O)(=O)c1ccc2c(c1)NC(=O)CO2` (stereo not drawn) was tested, and the inhibition was -0.2% (inactive).
`COc1ccc(NS(=O)(=O)c2cc(NC(=O)c3ccc(S(=O)(=O)N(C)C)cc3)ccc2N2CCOCC2)cc1` was tested, and the inhibition was 6.2% (inactive).
With `Cc1c(CN2CC[C@@H](N3CCN(c4ccccn4)CC3)[C@H](O)C2)[nH]c2ccc(F)cc12` the inhibition was -1.02% (inactive).
`Cc1cnc(NC(=O)c2ccccn2)s1` was tested, and the inhibition was 14.3% (inactive).
With `COc1ccc(/C=C/C(=O)OCC(=O)NC2CCCCCC2)cc1OC` the inhibition was 5.65% (inactive).
In the case of `O=c1[nH]c(-c2ccccc2)c(-c2ccccc2)[nH]1`, the inhibition is reported as 8.25% (inactive).
`Cc1c(NC(=O)C(C)Oc2cccc(Cl)c2)c(=O)n(-c2ccccc2)n1C` (stereo not drawn) was tested, and the inhibition was 16% (inactive).
For `CCCCNc1c(-c2ccc(OC)c(Sc3ccc(OC)cc3)c2)nc2ccc(Cl)cn12`, the inhibition was 13.3% (inactive).
`c1csc(-c2cn3c(n2)SCC3)c1` was tested, and the inhibition was 2.55% (inactive).
`COc1ccc(CCNC(=O)/C(C#N)=C2\N=C(NC(=O)c3cccs3)c3ccccc32)cc1` was tested, and the inhibition was 110% (active).
For `CCN(CC(=O)NC(C)C)C(=O)c1cc(S(=O)(=O)N2CCCCC2)ccc1N1CCCCC1`, the inhibition was 4.56% (inactive).
In the case of `CCOc1cc(/C=C2\SC(N3CCCCC3)=NC2=O)ccc1O`, the inhibition is reported as 25.6% (inactive).
For `CN(C)C(=O)CCc1ccc2c3c([nH]c2c1)[C@]1(CCc2ccccc2)[C@@H](C(=O)N2CCCCC2)C[C@H](CC(=O)NCCC2=CCCCC2)C(=O)N1CC3`, the inhibition was 10.4% (inactive).
In the case of `Cc1cc(-c2ccc(C)c(S(=O)(=O)Nc3ccc(S(N)(=O)=O)cc3)c2)on1`, the inhibition is reported as 14.9% (inactive).
In the case of `CC(O)CNCCOc1cccc(Oc2ccccc2)c1` (stereo not drawn), the inhibition is reported as 3.22% (inactive).
`CC(C)OCCCNc1ncnc2c1[nH]c1ccc(F)cc12` was tested, and the inhibition was 64.8% (active).
`COc1ccc(OC)c(NC(=O)CN(C)CCOc2ccc(Br)cc2)c1` was tested, and the inhibition was 38.8% (active).
With `Cc1ccccc1S(=O)(=O)N1[C@@H](c2cccc(Cl)c2)C(C(=O)O)=CC[C@H]1c1ccc(Cl)cc1` the inhibition was 90.2% (active).
In the case of `Cc1ccc(S(=O)(=O)N2CCN(CC(=O)N/N=C/c3cc([N+](=O)[O-])ccc3Cl)CC2)cc1`, the inhibition is reported as 19.3% (inactive).
With `CC(C)(C)OC(=O)C[C@@H]1C/C=C\C[C@@H](CC(=O)N[C@H](CO)Cc2ccccc2)C(=O)NCCOC1=O` the inhibition was 5.83% (inactive).
`O=C(COC(=O)c1n[nH]c2ccccc12)Nc1ccccc1Br` was tested, and the inhibition was 19.4% (inactive).
In the case of `CN(C)/N=C/c1cc(Cl)cc([N+](=O)[O-])c1O`, the inhibition is reported as 46.4% (inactive).
In the case of `O=C(NCc1ccccc1)c1onc(CSc2ccncc2)c1C(=O)NCc1ccccc1`, the inhibition is reported as 16.4% (inactive).
For `O=C1NC(=O)C2C1C(c1ccc([N+](=O)[O-])cc1)=NN2Cc1ccccc1` (stereo not drawn), the inhibition was 75.4% (active).
For `COc1ccc(-c2nnc(NC(=O)CS(=O)(=O)c3ccc(Cl)cc3)o2)c(OC)c1`, the inhibition was 47.9% (active).
